Rows were chosen to be rich in hits. Some 18% of all compounds tested hit in one or more screens of this group.
IL1B secr inh: inhibitors of inflammasome signaling (IL-1 beta secretion); THP-1 LPS/ATP IL-1B secretion, AlphaLISA, 16 h; stronger effect = lower value; activity change, % at 57.5 µM; 360,000 tested, 4.7% active; AID 743279; in the data active means activity change below about -50%; inconclusive means mostly about -30% to -49%; further: on the % scale 0 is the no-effect control and ±100 the full control effect
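THP-1 cells pretreated 1 hr with compounds (up to 57.5 uM final), then stimulated with LPS (250 ng/mL final) plus ATP (1.25 mM final); secreted IL-1B measured by AlphaLISA after 16 hr, decreased signal indicating inhibition.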
HepG2 tox: counter-screen for TGF-b inhibitors: cytotoxicity in HepG2 cells; HepG2 CAGA-GFP viability, ATP luminescence, 18 h; Potency, µM (doses to about 46.1 µM), without a hit: at the top dose activity change, negative = cytotoxicity, most hits filed as cytotoxic; 410,000 tested, 0.76% active; AID 588856; further: potency means the concentration at half of the fitted maximal effect
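CellTiter-Glo luminescence gave cytotoxicity after 18 hours at 37 degrees C. The cells were HepG2 CAGA-GFP in 1% FBS DMEM, stimulated with 500 pg/mL TGF-beta after compound addition. %Activity was normalised to no-cell wells (complete cell-killing) and DMSO (no toxicity), and curves were fitted and classified.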
DT40 TDP1 CPT: growth inhibition of DT40 Tdp1-/-;hTDP1 cells with camptothecin (screen for TDP1 inhibitors); chicken DT40 Tdp1-/-;hTDP1 cells + 20 nM CPT, ATP luminescence, 48 h; Potency, µM (highest dose often 46.2 µM), for inactives: at the highest dose activity change, negative = growth inhibition, most hits filed as inhibitors; 420,000 tested, 12% active; further: potency means the concentration at half of the fitted maximal effect; on the % scale 0 is the no-effect control and ±100 the full control effect; nearly all actives have a fitted effect of over 55% in size
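Chicken DT40 Tdp1-/- cells complemented with human TDP1, 400 cells/well, exposed to compounds plus 20 nM camptothecin for at least 48 h at 37 C; viability read as ATP content by CellTiter-Glo luminescence.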
TDP1 cell noCPT: qHTS for Inhibitors of human tyrosyl-DNA phosphodiesterase 1 (TDP1): qHTS in cells in absence of CPT | DT40 Tdp1-/- hTDP1 cells, no CPT, ATP luminescence, 48 h | Potency, µM (titrated, usually from 46.2 µM), for inactives: at the top dose activity change, negative = growth inhibition, actives largely listed as inhibitors | 420,000 tested, 15% active | AID 686978, 2013; further: potency means the concentration at half of the fitted maximal effect; on the % scale 0 is the no-effect control and ±100 the full control effect; nearly all actives have a fitted effect of over 55% in size
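Readout: luminescence from CellTiter-Glo after 30 min in the dark at RT. Cells: DT40 Tdp1-/- with stable hTDP1, 400/well. Exposure: compounds alone, ≥48 hr, 37 °C.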
TDP1 inh: inhibitors of human tyrosyl-DNA phosphodiesterase TDP1. Q9NUW8. recombinant TDP1, AlphaScreen DNA substrate cleavage. Potency, µM (titrated, usually from 130 µM), without a hit: at the highest dose activity change, negative = inhibition, hits mostly inhibitors. 350,000 tested, 0.28% active. AID 485290; further: potency means the concentration at half of the fitted maximal effect; on the % scale 0 is the no-effect control and ±100 the full control effect; nearly all actives have a fitted effect of over 40% in size
Target sequence (Q9NUW8 whole entry, looked up): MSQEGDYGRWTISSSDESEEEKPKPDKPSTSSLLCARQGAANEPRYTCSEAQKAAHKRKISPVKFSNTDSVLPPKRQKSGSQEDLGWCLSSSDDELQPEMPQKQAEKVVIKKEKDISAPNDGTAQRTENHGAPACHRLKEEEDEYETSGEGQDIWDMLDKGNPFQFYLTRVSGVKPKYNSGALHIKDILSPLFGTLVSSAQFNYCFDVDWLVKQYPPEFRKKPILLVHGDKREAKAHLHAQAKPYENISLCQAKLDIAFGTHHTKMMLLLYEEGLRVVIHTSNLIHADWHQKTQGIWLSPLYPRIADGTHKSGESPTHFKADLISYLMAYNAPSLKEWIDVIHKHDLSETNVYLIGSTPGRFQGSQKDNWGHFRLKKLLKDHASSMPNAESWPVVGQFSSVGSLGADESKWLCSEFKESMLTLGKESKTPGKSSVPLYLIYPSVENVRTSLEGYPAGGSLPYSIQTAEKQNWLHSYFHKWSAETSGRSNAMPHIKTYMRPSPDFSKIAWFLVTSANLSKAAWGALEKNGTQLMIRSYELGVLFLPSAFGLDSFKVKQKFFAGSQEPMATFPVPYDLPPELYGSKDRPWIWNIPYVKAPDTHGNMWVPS
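E. coli-derived human Tdp1, 1 nM final. Cpd preinc 15 min RT; substrate 15 nM final, 5 min RT; AS bead mix 10 ug/ml final, 10 min RT. Signal loss = tyrosine-FITC cleavage. No-enzyme wells = max signal.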
TGFb SMAD3 inh: blocks TGF-b signaling. HepG2 CAGA-GFP TGF-b/SMAD3 reporter, GFP fluorescence, 18 h; TGF-beta stimulated, 500 pg/mL final. Potency, µM (series often up to 46.1 µM), without a hit: at the top dose activity, negative = inhibition, most hits filed as inhibitors. AID 588855. 410,000 tested, 1.2% active; further: potency means the concentration at half of the fitted maximal effect; on the % scale 0 is the no-effect control and ±100 the full control effect; nearly all actives have a fitted effect of over 65% in size
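Smad-responsive CAGA-GFP expression was quantified in HEPG2 cells exposed to compounds and 500 pg/mL final TGF-beta for 18 h at 37 degrees C; unstimulated wells defined full inhibition.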
* = called active by the depositor. Unless noted, the call rests on the fitted dose curve; in most records, active means well fitted curve in the direction sought with a large enough effect; inconclusive means small, poorly fitted or top-dose-only effect, or another doubt; inactive means no such curve, though single readings can be large; an effect the other way counts as inactive or inconclusive.

O=C(C1=C[C@@H](c2ccc(C(F)(F)F)cc2)C[C@@H](OCCCCO)O1)N1CCCCCCC1 was read as IL1B secr inh -19, HepG2 tox -28%, DT40 TDP1 CPT 23µM*, TDP1 cell noCPT inconclusive and TGFb SMAD3 inh -21%.
`Cn1cnc([N+](=O)[O-])c1Oc1cccc(O)c1` gave IL1B secr inh -105*, HepG2 tox -6%, DT40 TDP1 CPT inconclusive, TDP1 cell noCPT 23µM*, TDP1 inh 4% and TGFb SMAD3 inh -6%.
For O=C(Cc1c[nH]c2ccccc12)N/N=C/c1ccccc1O the results were IL1B secr inh 156, HepG2 tox -22%, DT40 TDP1 CPT 16µM*, TDP1 cell noCPT inconclusive, TDP1 inh 10% and TGFb SMAD3 inh inconclusive.
Screening COc1cccc(Cn2c(=O)c(-c3cccs3)nc3cnc(N(C)C)nc32)c1 returned DT40 TDP1 CPT 1% and TDP1 cell noCPT 15%.
O=C(Nc1nc(-c2ccccn2)cs1)c1ccc(F)c(S(=O)(=O)N2CCOCC2)c1 was read as IL1B secr inh 140, HepG2 tox 1%, DT40 TDP1 CPT 1.5µM*, TDP1 cell noCPT 0.58µM*, TDP1 inh 4% and TGFb SMAD3 inh inconclusive.
Screening COc1ccc(-c2cccc(NS(=O)(=O)c3ccccc3[N+](=O)[O-])c2)nn1 returned IL1B secr inh 37, HepG2 tox -3%, DT40 TDP1 CPT -16%, TDP1 cell noCPT -24%, TDP1 inh 6% and TGFb SMAD3 inh -16%.
`Cc1ccc(S(=O)(=O)N2CCOCC2)cc1C(=O)Nc1nc(-c2cccnc2)cs1` gave IL1B secr inh 7, HepG2 tox 4%, DT40 TDP1 CPT -19%, TDP1 cell noCPT inconclusive, TDP1 inh 3% and TGFb SMAD3 inh 1%.
For CC(C)COc1ncnc2c1sc1nc3c(cc12)COC(C)(C)C3 the results were TDP1 inh -5%.
For Cc1cc(C)c(NC(=O)C2CCCN(C(=O)c3cnn(-c4ccccc4)c3-n3cccc3)C2)c(C)c1 (stereo not drawn) the results were HepG2 tox -24%, DT40 TDP1 CPT inconclusive, TDP1 cell noCPT inconclusive, TDP1 inh 3% and TGFb SMAD3 inh inconclusive.
COc1ccccc1NC(=O)CCc1c(C)nc2c(-c3ccc(F)cc3)c(C)nn2c1C was read as IL1B secr inh -2, HepG2 tox 0%, DT40 TDP1 CPT 15µM*, TDP1 cell noCPT inconclusive and TGFb SMAD3 inh 0%.
`Cc1cc2nc(-c3ccc(SCC(=O)N4CCOCC4)nc3)[nH]c2cc1C` gave IL1B secr inh inconclusive, HepG2 tox -29%, DT40 TDP1 CPT 26µM*, TDP1 cell noCPT inconclusive, TDP1 inh 2% and TGFb SMAD3 inh 3%.
Screening Cc1ccc(NC(=S)NCCN(C2CCCCC2)C2CCCC2)cc1C returned IL1B secr inh -67*, HepG2 tox -40%, DT40 TDP1 CPT 21µM*, TDP1 cell noCPT inconclusive, TDP1 inh 5% and TGFb SMAD3 inh inconclusive.
Screening Cc1cccc(NC(=S)Nc2ccccn2)c1 returned IL1B secr inh 11, HepG2 tox -7%, DT40 TDP1 CPT inconclusive, TDP1 cell noCPT 8.2µM*, TDP1 inh 1% and TGFb SMAD3 inh inconclusive.
CCC(CNC(=O)c1c(C)nn(-c2ccccc2)c1Cl)c1ccccc1 (stereo not drawn) was read as IL1B secr inh -82*, HepG2 tox 8%, DT40 TDP1 CPT 23µM*, TDP1 cell noCPT 21µM*, TDP1 inh 6% and TGFb SMAD3 inh 4%.
`COCC1CCN(Cc2cn[nH]c2-c2ccc(OC)c(F)c2)C1` (stereo not drawn) gave IL1B secr inh 4, HepG2 tox -11%, DT40 TDP1 CPT 7%, TDP1 cell noCPT 21%, TDP1 inh 5% and TGFb SMAD3 inh 11%.
Screening CN1CCN(CC(=O)Nc2c(C(=O)c3ccccc3)oc3ccccc23)CC1 returned IL1B secr inh -71*, HepG2 tox -36%, DT40 TDP1 CPT inconclusive, TDP1 cell noCPT inconclusive, TDP1 inh 1% and TGFb SMAD3 inh -28%.
Cc1ccc(NC(=O)CSc2nc3ccc(NC(=O)c4ccco4)cc3s2)cc1 was read as HepG2 tox -50%, DT40 TDP1 CPT inconclusive, TDP1 cell noCPT inconclusive, TDP1 inh 3% and TGFb SMAD3 inh -27%.
Screening CCOc1ccccc1NC(=O)CN1CCC(NC(=O)c2ccccc2C)CC1 returned IL1B secr inh 1, HepG2 tox 6%, DT40 TDP1 CPT 23µM*, TDP1 cell noCPT 23µM* and TGFb SMAD3 inh 2%.
Screening O=C(NCc1nnc2n1CCN(Cc1cccc(C(F)(F)F)c1)CC2)c1ccncc1 returned DT40 TDP1 CPT -22% and TDP1 cell noCPT -15%.
For CCCCCCCCCCCCCC[N+](C)(C)Cc1ccccc1 the results were HepG2 tox -98%, DT40 TDP1 CPT 1.2µM*, TDP1 cell noCPT 1.1µM* and TGFb SMAD3 inh inconclusive.
O=C(N/N=C/c1c(O)ccc2ccccc12)c1[nH]ncc1Br was read as IL1B secr inh 99, HepG2 tox -22%, DT40 TDP1 CPT 2.6µM*, TDP1 cell noCPT 4.6µM*, TDP1 inh 3% and TGFb SMAD3 inh inconclusive.
`O=C(O)c1ccc(N2CC3CC(C2)c2cccc(=O)n2C3)c(NC(=S)Nc2ccc(Br)cc2)c1` (stereo not drawn) gave IL1B secr inh -1, HepG2 tox -14%, DT40 TDP1 CPT inconclusive, TDP1 cell noCPT inconclusive, TDP1 inh -11% and TGFb SMAD3 inh -19%.
Screening COc1cc2c(cc1OC)C(Cc1ccccc1[N+](=O)[O-])=NCC2 returned IL1B secr inh 12, HepG2 tox -36%, DT40 TDP1 CPT inconclusive, TDP1 cell noCPT 23µM* and TGFb SMAD3 inh inconclusive.
`CCCCC(=O)N1CCc2cc(OC)c(OC)cc2C1COc1ccc(OC)cc1` (stereo not drawn) gave HepG2 tox -26%, DT40 TDP1 CPT 16µM*, TDP1 cell noCPT 21µM*, TDP1 inh 3% and TGFb SMAD3 inh -2%.

Screens from PubChem.
